The values below come from PubChem BioAssay (NCATS).

Where “and” joins values, the source holds several entries; their conditions need not be identical. Equal entries are not always repeated. Inconclusive results are not listed. A call without a number means that no potency is given here. Unmarked numbers belong to inactive results. Calls of active or inactive are those of the source. The call rests on the fitted dose curve.
Potency means the concentration at half of the fitted maximal effect.

Sequence of Cytochrome P450 1A2 (Homo sapiens) (P05177 whole entry, looked up): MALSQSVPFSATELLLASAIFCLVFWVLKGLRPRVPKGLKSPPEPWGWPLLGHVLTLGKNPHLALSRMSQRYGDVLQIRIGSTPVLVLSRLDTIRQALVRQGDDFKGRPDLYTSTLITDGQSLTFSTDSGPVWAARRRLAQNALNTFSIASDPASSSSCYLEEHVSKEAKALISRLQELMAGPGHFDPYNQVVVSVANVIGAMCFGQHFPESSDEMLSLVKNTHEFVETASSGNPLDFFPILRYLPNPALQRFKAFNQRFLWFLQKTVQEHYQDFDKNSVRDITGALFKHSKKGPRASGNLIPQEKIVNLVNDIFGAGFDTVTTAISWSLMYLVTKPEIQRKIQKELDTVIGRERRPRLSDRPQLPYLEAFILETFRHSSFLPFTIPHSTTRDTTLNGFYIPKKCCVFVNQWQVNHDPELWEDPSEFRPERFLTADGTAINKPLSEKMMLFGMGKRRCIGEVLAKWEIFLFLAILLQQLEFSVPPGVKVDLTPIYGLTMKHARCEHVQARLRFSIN

The target in the experiment is Cytochrome P450 1A2 (Homo sapiens) (UniProt P05177). Nature of the experiment: p450-cyp1a2 (AID 410). The settings on record: recombinant CYP1A2, luciferin-ME demethylation, luminescence; series mostly up to 57 µM. In a few lines:
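Luminescent readout of luciferin formed from Luciferin-ME by human CYP1A2; data normalized against complete inhibition by 57 uM furafylline. Enzyme 20nM, substrate 100uM at Km, 100mM KPO4 buffer, 60 min reaction at room temperature.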
Turning to `NN=C(N)N`, the Potency result was “inactive”.
On to `Oc1cccc2cccnc12`, for which the activity change, negative = inhibition is -20% [at 11.4 µM].
With `O=[N+]([O-])c1cc([As](=O)(O)O)ccc1O`, the Potency entry was “inactive”.
As for `COc1ccccc1N1CCNCC1`, the Potency result is “inactive”.
With `Nc1ccncc1`, the Potency entry is “inactive”.
On to `NCC1(CC(=O)O)CCCCC1`, for which the Potency entry was “inactive”.
Take `CCCN1CCC[C@@H]2Cc3nc(N)ncc3C[C@H]21`: the Potency result is “inactive”.
For `N#CC(C#N)=Cc1ccc(O)c(O)c1`, the Potency is 15.8 µM (active) and 5.01 µM (active).
On the same count and under the same terms, the same measure for `c1ccc(C2CC2)c(OCC2=NCCN2)c1`: 15.8 µM (active) and 25.1 µM (active); for `Cc1ccc(S(=O)(=O)N[C@@H](CCCCN)C(=O)CCl)cc1`: “inactive”; for `Clc1cccc(N2CCNCC2)c1`: 15.8 µM (active).
Turning to `Cc1cccc(C)c1NC1=NCCCS1`, the Potency result was “inactive”.
Take `N[C@@H]1C[C@H]1c1ccccc1`: the Potency is 15.8 µM (active).
In the case of `CCCN1CCC[C@@H]2Cc3[nH]ncc3C[C@H]21`, the Potency result is “inactive”.
